Assay results: PubChem BioAssay (NCI)
The panel holds about 83,000 compounds, 20% with a hit somewhere; the sample as a whole holds those more often.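 Negative percent growth values reflect cell death: -40 means 40% of the cells present at the start died, and -100 means all died.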 Values without a mark were called inactive. Activity calls are given as the source filed them. Rule for the calls: active = growth percent below 10; inactive = the rest.

How the values were obtained:
Experiment in all cases: NCI-60 one-dose screen, 48 h (100 = growth as untreated, 0 = no growth, -100 = all killed)
Conditions in all cases: 10 µM unless noted
[1] = test system: SR leukemia
[2] = test system: RPMI-8226 leukemia
[3] = test system: OVCAR-8 ovarian
[4] = test system: OVCAR-5 ovarian
[5] = test system: OVCAR-4 ovarian
[6] = test system: SK-OV-3 ovarian
[7] = test system: IGROV1 ovarian
[8] = test system: OVCAR-3 ovarian
[9] = test system: HS 578T breast
[10] = test system: NCI/ADR-RES ovarian
[11] = test system: MDA-MB-435 melanoma
[12] = test system: SW-620 colon
[13] = test system: MCF7 breast
[14] = test system: HCT-116 colon
[15] = test system: HCC-2998 colon
[16] = test system: KM12 colon
[17] = test system: T-47D breast
[18] = test system: BT-549 breast

SMILES	growth [1]	growth [2]	growth [3]	growth [4]	growth [5]	growth [6]	growth [7]	growth [8]	growth [9]	growth [10]	growth [11]	growth [12]	growth [13]	growth [14]	growth [15]	growth [16]	growth [17]	growth [18]
COc1ccc(NC(=O)C(=O)c2c[nH]c3ccc(F)cc23)cc1	81.4%	92.7%	99%	106%	102%	89.4%	118%	99.8%	104%	96.2%	95.5%	99.9%	86.3%	79.1%	109%	94.5%		
COc1cc2c(=O)n(CCCn3ccnc3)c3c4cc5c(cc4ccc3c2cc1OC)OCO5	10.5%	-31.9% (active)	15.1%	13.9%	28.6%	-11.4% (active)	19.5%	-8.36% (active)		10.5%	-25.3% (active)	11%	4.23% (active)	-62.1% (active)	33.3%	8.03% (active)	-10.9% (active)	28.4%
C[N+](C)(C)CCOC(OCC[N+](C)(C)C)(c1ccccc1)c1ccccc1	89.5%	106%	105%	104%	107%	103%	124%		115%	97.9%	121%	103%	92.8%	105%	97%		106%	101%
CSc1nc(N)c(CNC(C)c2ccccc2)c(=O)n1C (configuration not stated)	103%	109%	97.9%	91.7%	104%	97.5%	101%	110%		100%	98.4%	107%	93.5%	92.2%	101%	106%	97.2%	96.1%
Cc1nc(C)c(-c2nn3c(-c4cccc(F)c4)nnc3s2)s1	69.3%	96.2%	94.7%	112%	112%	104%	106%	113%	105%	91.3%	95.2%	96.8%	99.8%		105%	99%		
COc1ccc(OC)c(Nc2nc3nonc3nc2Nc2cccc(Br)c2)c1	19.6%	2.67% (active)	10.5%	9% (active)	12.1%	3.28% (active)	46.1%	10.1%	7.84% (active)	9.06% (active)	14.9%	11.7%	5.95% (active)	10.9%	25%	7.96% (active)		
O=C(Nc1cccc2[nH]c(C(F)(F)F)nc12)c1cc(Cl)ccc1Cl	25.3%	14.5%	26.5%	78.1%	23.2%	47.9%	35.8%	21.4%	53.9%	9.82% (active)	33.3%	42.4%	16.7%	25.7%	33.8%	20%		
Cc1csc(NC(=O)c2sc3nc(-c4cccs4)ccc3c2N)n1	81.5%	81.1%	97%	116%	114%	96.1%	109%	111%	99.5%	94.1%	108%	99.4%	71.3%		114%	92.9%		
c1ccc([P+](CCCc2n(Cc3ccc4ccccc4c3)c3ccccc3[n+]2Cc2ccc3ccccc3c2)(c2ccccc2)c2ccccc2)cc1	30.8%	6.9% (active)	70.2%	60.1%	74.4%	84.5%	20.8%	75.8%		83.7%	25.2%	35.2%	73.9%	24.2%	53.9%	32.2%	56.9%	68.1%
COc1cc(/C=C2\C=C(c3ccccc3)N(CCc3ccccc3)C2=O)cc(OC)c1OC	85.5%	83.3%	38.5%	105%	33.4%	62.9%	83.1%	87.7%		66.8%	89.5%	85.2%	70.9%	52.2%	102%	80.6%	56.9%	91.3%
